GLP1R cytotox: cytotoxic in the GLP-1 receptor inverse agonist counter-screen. HEK293 cAMP-luciferase reporter cells, luminescence, 24 h. Potency, µM (titrated, usually from 38.3 µM), for inactives: at the top dose activity change, negative = inhibition, actives largely listed as inhibitors. 410,000 compounds, 0.13% hits. AID 624418;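 note: loss of luciferase light is scored as toxicity; % is set by controls: 0 for no effect and ±100 for the full control effect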
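Cells in DMEM/10% Nu serum/1% pen-strep, 1536-well format. Pre-incubated 12 h, dosed with 23 nL compound, incubated a further 24 h. Luciferase detection, 12 min at room temp, luminescence.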
BRCA1 expr up: BRCA1 expression activation | MCF7-BRCA1-FFLuc reporter, luminescence, 48 h; response scale: scaled: vehicle 0%, 10 µM genistein 100% | Potency, µM (series often up to 46.1 µM), inactives show at the highest dose activation, actives largely listed as activators | 380,000 compounds, 1.1% hits | AID 624202; note: nearly all actives have a fitted effect of over 80% in size
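Compounds are tested at multiple concentrations on MCF7 BRCA1-luciferase reporter cells seeded at 2000 per well; after 48 h, a single luminescence end-point is taken and curves fitted to the normalized data.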
GLP-1R agonist: activates the human GLP-1 receptor; Potency, µM (series often up to 45.6 µM), for the others: at the top dose activation, hits mostly activators; HEK293 GLP-1R CRE-luciferase, luminescence, 4-6 h; cells express a hypersensitive GLP-1R form; P43220; 380,000 compounds, 0.007% hits; note: % of control where 0% means no effect
Target sequence (P43220 whole entry, looked up): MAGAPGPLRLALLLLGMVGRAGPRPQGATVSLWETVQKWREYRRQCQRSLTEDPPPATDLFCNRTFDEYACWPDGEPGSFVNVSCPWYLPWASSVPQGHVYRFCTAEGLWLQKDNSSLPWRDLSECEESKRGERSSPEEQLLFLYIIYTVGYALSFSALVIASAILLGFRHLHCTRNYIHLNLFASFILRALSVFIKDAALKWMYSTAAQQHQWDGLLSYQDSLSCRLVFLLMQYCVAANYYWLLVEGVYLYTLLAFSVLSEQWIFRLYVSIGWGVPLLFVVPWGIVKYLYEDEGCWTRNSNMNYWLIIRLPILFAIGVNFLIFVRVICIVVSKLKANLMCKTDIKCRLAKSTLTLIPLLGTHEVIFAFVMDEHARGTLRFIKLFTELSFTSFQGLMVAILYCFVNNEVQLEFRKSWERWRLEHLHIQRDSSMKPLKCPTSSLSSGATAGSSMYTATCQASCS
a7 integrin act: integrin-mediated muscular dystrophy alleviation activation; alpha7betagal myoblasts, beta-gal FDG fluorescence, 48 h; 350,000 compounds, 0.064% hits; Potency, µM (doses to about 38.3 µM), for the others: at the top dose activation, actives largely listed as activators; AID 624291;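 note: 100% = response of the positive control SU9516; nearly all actives have a fitted effect of over 60% in size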
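alpha7betagal+/- myoblasts (passage 13, 250/well) treated 48 h at 37C with compounds at 1:260 dilution of DMSO stock. Lysed, then beta-galactosidase activity read as FDG fluorescence (ex 480/em 540) after 30 min, with pre-read for autofluorescence.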
GLP1R inv ag: acts as inverse agonist at human GLP-1 receptor. P43220. 410,000 compounds, 1.6% hits. HEK293 GLP-1R CRE-luciferase, luminescence, 24 h; GLP-1R form is constitutively active. Potency, µM (doses to about 38.3 µM), without a hit: at the highest dose activity change, negative = inhibition, actives largely listed as inhibitors. AID 624417; note: % is set by controls: 0 for no effect and ±100 for the full control effect; nearly all actives have a fitted effect of over 55% in size
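Inverse agonism was detected as reduced cAMP-driven luciferase luminescence after 24 h compound treatment. The cells were HEK293 clones expressing constitutively active human GLP-1R with the reporter. Reporter-only and GPR119 cell lines served as counterscreen controls.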
* hit, by the source's call; ? = inconclusive; nt = no result shown; [ ] = another dose, or the depositor's remark. In the library only some 2.7% were active in any assay of this set; here they are far more common. Calls come from the whole dose curve; as a rule, active = well fitted curve in the direction sought with a large enough effect; inconclusive = small, poorly fitted or top-dose-only effect, or another doubt; inactive = no such curve, though single readings can be large; an effect the other way counts as inactive or inconclusive. Potency is the fitted concentration of half-maximal effect.

SMILES	GLP1R cytotox	BRCA1 expr up	GLP-1R agonist	a7 integrin act	GLP1R inv ag
CC(C)NC1=C(Cl)C(=O)c2ccccc2C1=O	5.6µM*	-75%	11%	-50%	0%
Cc1ccc(C2=N/C(=C/N3CCOCC3)C(=O)O2)cc1	19%	8.9µM*	6%	-21%	61%
COc1ccc(C2=CC(=O)C[C@H](c3ccc(Cl)cc3)C2)cc1	11%	13%	-1%	8%	?
COc1ccc(C(CNC(=O)c2cccc(NS(=O)(=O)c3ccccc3)c2)N(C)C)cc1 (stereo not given)	-4%	-5%	7%	-5%	-21%
O=C(Nc1ccc2nc(-c3ccccc3)[nH]c2c1)c1cccs1	-30%	7.1µM*	-1%	22%	142%
CC(C)(C)[C@@H]1CCC(=O)N(CC[C@H](Sc2ccccc2)c2ccccc2)CC1	?	-29%	2%	-41%	4.5µM*
O=C(CN1CCN(c2ncc(C(F)(F)F)cc2Cl)CC1)N1CCN(c2ncc(C(F)(F)F)cc2Cl)CC1	3%	-65%	-5%	-7%	4.5µM*
CN1CCN(c2ccc(-c3cccc(NC(=O)COc4ccccc4)c3)nn2)CC1	-10%	?	-3%	7%	11µM*
COc1cc(C)ccc1OCCCn1c(-c2ccc(Cl)cc2)nc2ccccc2c1=O	0%	nt	nt	nt	6%
O=C(Nc1ccccc1N1CCCC1)C1CCN(S(=O)(=O)c2ccccc2C(F)(F)F)CC1	8%	-15%	0%	-1%	?
Cc1cc(C)nc(NC(=O)c2c(Cl)cccc2Cl)n1	-3%	18%	4%	2%	7%
O=C(NCCc1csc(-c2ccc(C(F)(F)F)cc2)n1)c1ccc(F)c(F)c1	-12%	-65%	-2%	nt	10µM*
Cc1cc(Sc2nnc(/N=C/N(C)C)s2)c2ccccc2n1	-7%	-88%	-5%	-65%	3.2µM*
O=C(c1cc(-c2cccc(Br)c2)nc2ccccc12)N1CCCC1	2%	7%	22%	18%	10µM*
CCOC(=O)c1c(NC(=O)/C=C/C(=O)O)sc(C)c1-c1ccc(Cl)cc1	?	-74%	-5%	2%	5µM*
N#C/C(C(=O)N1CCCCC1)=C1\Nc2ccccc2S1	-15%	8.9µM*	-14%	26%	11%
Cc1nc2ccccc2c(=O)n1/N=C/c1ccc(O)cc1O	0%	14%	-9%	-26%	46%
Cc1ccc2c(CC(=O)N3CCN(c4cccc(Cl)c4)CC3)coc2c1C	10%	nt	nt	nt	?
O=C(O)c1cccc(NC(=S)NC(=O)c2ccc(-c3ccc(Cl)cc3)o2)c1	-7%	11µM*	0%	30%	47%
CCn1c(SCC(=O)Nc2nccs2)nnc1-c1ccc(S(=O)(=O)N2CCCCCC2)cc1	-16%	-54%	-6%	-37%	-9%
COc1cc(OC)c(NC(=O)C2=C(C)C(=O)OC23CCCCCC3)cc1Cl	-5%	nt	nt	nt	-27%
CCC[n+]1c(/C=C/c2c(OC)cc(OC)cc2OC)ccc2ccccc21	nt	-2%	nt	nt	nt
O=[N+]([O-])c1ccc(F)cc1OCc1nc(-c2cccs2)no1	9%	26%	14%	16%	21%
O=C(Nc1cccc2ccccc12)OC1C=CS(=O)(=O)C1 (stereo not given)	-20%	-26%	-4%	-66%	10µM*
O=C(c1ccc2c(c1)N(Cc1ccccc1F)C(=O)c1ccccc1S2=O)N1CCC(Cc2ccccc2)CC1 (stereo not given)	-4%	-15%	1%	nt	?
SMILES	GLP1R cytotox	BRCA1 expr up	GLP-1R agonist	a7 integrin act	GLP1R inv ag
COc1ccc(OC)c(-c2nnc3n2N=C(c2ccc(OC)c(OC)c2)CS3)c1	nt	-75%	2.2µM*	nt	nt
Cc1ccc2sc(N(CCCN(C)C)C(=O)c3ccc(S(=O)(=O)N4CCOCC4)cc3)nc2c1C	-15%	-18%	-6%	-9%	10µM*
COC(=O)c1ccc2c(=O)n(CCCCCC(=O)NCc3ccc(Cl)cc3)c(=O)[nH]c2c1	-2%	nt	nt	nt	-7%
OCc1ccc(O)c2ncccc12	?	-71%	-23%	-49%	10µM*
Nc1nc[nH]c(=O)c1N	nt	3%	nt	nt	nt
O=C1CS(=O)(=O)N(Cc2cccc(F)c2)c2ccc(Br)cc21	-6%	-2%	-3%	-14%	10µM*
COc1cccc(-c2nnc(-c3ccc(C(F)(F)F)cc3)o2)c1	-34%	13µM*	-4%	11%	5%
O=C(Cc1cccs1)Nc1nc2ccccc2s1	-9%	7.1µM*	1%	-17%	-14%
CCOC(=O)N1CCC(NC(=O)c2ccc3c(c2)N(Cc2cc(C)ccc2C)C(=O)c2ccccc2S3=O)CC1 (stereo not given)	-11%	-60%	-1%	nt	?
COc1cc(OC)cc(C(=O)O/N=C(\N)c2cccc(C)c2)c1	-5%	21%	2%	7%	-8%
N#CC(C(=O)Nc1ccccc1)=C1Nc2ccccc2N1	-3%	3%	0%	17%	-18%
COc1ccc(NC(=O)CSc2nc(O)c(C/C=C/c3ccccc3)c(=O)[nH]2)cc1	2%	nt	nt	nt	10%
O=C(c1cc(-c2ccc(Cl)cc2)on1)N1CCOCC1	31%	24%	-11%	-5%	-15%
O=C(NCCc1ccccc1)c1cc(Sc2ccc(F)cc2F)nc2ccccc12	0%	nt	nt	nt	-10%
Cc1cccc(NC(=O)CN(C)C(=O)c2ccc(N3CCCCCC3)c([N+](=O)[O-])c2)c1C	-23%	-28%	13%	-14%	11µM*
Cc1ccc(Cl)cc1N1CCN(C(=O)c2cc(S(=O)(=O)N3CCCC3)c[nH]2)CC1	-26%	nt	nt	nt	?
C(=C\c1ccccc1)/CSc1nnc(-c2ccccn2)n1Cc1ccco1	?	-68%	15%	0%	4µM*
O=C(NCc1ccc(F)cc1)c1ccccc1OCc1ccccc1	4%	5%	20%	17%	10µM*
CN(Cc1ccccc1)c1nnc(NC(=O)Nc2cccc(Br)c2)s1	-9%	nt	nt	nt	5%
COCc1c(C(=O)N/N=C(/C)c2ccc(OCc3ccccc3)cc2)nnn1-c1nonc1N	0%	106%	5%	10µM*	?
COc1cccc(-c2cc(C(=O)Nc3c(C)nn(Cc4ccccc4Cl)c3C)no2)c1	1%	nt	nt	nt	?
CCOc1ccc(NC(=O)CSc2nc3nc(C)c(Cc4ccccc4)c(C)n3n2)cc1	-5%	nt	nt	nt	0%
COCCNC(=O)c1ccc2c(Cl)c3c(nc2c1)CCC3	2%	5µM*	6%	7%	-20%
O=C(Nc1cccc(Br)c1)Nc1nc2c(s1)CCCCCC2	-12%	nt	nt	nt	?
Cc1ccc(CN(Cc2ccco2)c2cnc(S(C)(=O)=O)nc2C(=O)Nc2ccccc2Br)o1	16%	nt	nt	nt	?
